Compounds without any hit were thinned out: in the full panel of roughly 83,000, 20% have a hit.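 Activity criterion: percent growth below 10, measured after cells in 96-well plates were exposed to a single compound concentration for 48 hours.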 Unmarked numbers belong to inactive results. Active and inactive are the calls of the source.
system: MDA-MB-468 breast; test: NCI-60 one-dose screen, 48 h (100 = growth as untreated, 0 = no growth, -100 = all killed); settings: 10 µM unless noted

Structure (SMILES)	growth
O=C1CCC(C(=O)NN(c2ccccc2)c2ccccc2)N1 (stereo not drawn)	94.5%
Cc1cccc(NCc2cn(-c3ccc(C(=O)O)cc3)nc2-c2ccc(C(=O)O)cc2)n1	101%
O=C(Nc1ncc(Cc2ccc(Cl)cc2)s1)c1ccc2c(c1)OCCO2	47.1%
O=C1C(Cl)=C(NCCN2CCOCC2)C(=O)c2ncccc21	-74.1% (active)
Cc1nc(NC(=S)Nc2ccc(F)cc2)sc1C(=O)NNC(=S)Nc1ccc(F)cc1	44.6%
COc1cccc2c1C=C1CCCCC3=Cc4c(OC)cccc4OC13O2	19%
O=C1Nc2ccc(Cl)cc2/C1=N/N=C/c1c[nH]c2ccccc12	98.7%
CCN(CC)CCCNC(=O)c1ccc(N)cc1	86.2%
CCn1c(O)c(/C=N/NC(=O)C(C)c2ccc(CC(C)C)cc2)sc1=S (stereo not drawn)	6.34% (active)
CN(CCCNC(=O)Cc1ccc2ccc3cccc4ccc1c2c34)CCCNc1cc(-c2ccc3ccccc3c2)nc2ccccc12	-78.4% (active)
O=[N+]([O-])c1ccc(Sc2cccc[n+]2[O-])c2nonc12	49.3%
CCN1C(=O)N(CC)C2C1NN=c1s/c(=C3\C(=O)N(C)c4ccccc43)c(=O)n12 (stereo not drawn)	13.4%
O=C1CCC(c2c(O)cc(O)c3c(=O)c(O)c(-c4ccc(O)c(O)c4)oc23)N1 (stereo not drawn)	108%
O=C1C=CC(=O)c2c1nc1n2CCCC1	90.2%
CC[C@]12C=CCN3CC[C@@]4(c5cc(NC(=O)CCC(=O)O[C@H]6CC[C@H]7[C@@H]8CCC9=CC(=O)CC[C@@H]9[C@H]8CC[C@]67C)c(OC)cc5N(C)[C@H]4[C@@](O)(C(=O)OC)[C@@H]1OC(C)=O)[C@@H]32	51.9%
CN(CC(=O)O)c1ccc(/C=C/c2ccnc3ccccc23)cc1	-0.654% (active)
Cc1c(C(=O)N[C@@H](Cc2ccccc2)C(=O)C(=O)NCCc2ccccc2)[nH]c2ccccc2c1=O	110%

Structure (SMILES)	growth
COC(=O)[C@]1(C)CCC[C@]2(C)[C@H]3C[C@H]4C(C(C)C)=C[C@]3(CC[C@H]21)[C@@H]1C(=O)CC[C@H](OCCC#N)[C@@H]14	70.5%
CCN(CC)CCCC(C)N/C(c1cccc(OC)c1)=c1\c(=O)[nH]n(-c2c3ccccc3nc3ccccc23)c(=O)\c1=C(/NC(C)CCCN(CC)CC)c1cccc(OC)c1 (stereo not drawn)	-56.2% (active)
O=C(O)c1ccc2c(c1Sc1ccccc1)C(=O)c1ccccc1C2=O	97.9%
CC(=O)C1CCC2C3CC=C4CC(SC(=N)N)CCC4(C)C3CCC12C (stereo not drawn)	-36.8% (active)
COC(=O)/C=C/c1cc(OC)c2c(c1)[C@@H](C(=O)OC)[C@H](c1ccc(OC)c(OC)c1)O2	50.9%
C=C(C)[C@@H]1CC[C@]2(C(=O)OC)CC[C@]3(C)[C@H](CC[C@@H]4[C@@]5(C)C/C(=C/NC(N)=S)C(=O)C(C)(C)[C@@H]5CC[C@]43C)[C@@H]12	103%
O=C1COCCN1c1ccc(NCc2cn(Cc3ccc(F)cc3)c3ccccc23)cc1	-66.9% (active)
COc1cc2nnc3c4cccnc4[nH]c3c2cc1OC	-69.9% (active)
COc1cc2c(cc1-c1c(C)noc1C)ncc1nc(C3CCC(F)(F)CC3)n([C@@H](C)COC(F)F)c12	39.3%
CN(C)C(=O)SC1=C(c2c(Cl)cccc2Cl)C(=O)c2ccccc21	-86.5% (active)
O=C1OCC2=C1C(c1ccccc1)c1cc3c(cc1N2CCO)OCCO3 (stereo not drawn)	-63.7% (active)
COc1ccc(Cn2cc(COc3cc(/C=C/C(=O)c4cc(OC)c(OC)c(OC)c4)ccc3OC)nn2)cc1	49%
CCCCCCNC(=O)Oc1ccc(/C(=C(/CC)Cc2ccccc2)c2ccc(OCCN(CC)CC)cc2)cc1	64.4%
CCC/C=C/C=C/C(=O)N[C@@H](Cc1cc(F)cc(F)c1)C(=O)N[C@@H]1C(=O)N2CCC[C@H]2C(=O)N2CCCC[C@H]2C(=O)N[C@@H](C)C(=O)N2C[C@H](C)C[C@H]2C(=O)O[C@H]1C	-0.457% (active)
COc1ccc2c(c1)C1=NN(C(=O)CO)[C@H](c3ccc(OC(F)(F)F)cc3)[C@@H]1CC2	117%
Brc1ccc2[nH]cc(-c3nn4cc(-c5nccs5)nc4s3)c2c1	51.2%

From PubChem BioAssay (NCI)
